The record followed here is PubChem BioAssay.

Test [1] is described as follows: compounds altering circadian rhythm period length – cell-based, LOPAC library, luminescence reporter (AID 2774).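 Further: values are relative to mean of DMSO wells on each plate.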 The settings on record: circadian reporter cells, at 7 µM, actives lie on both sides.
Test [2] has as its system Hepatitis C virus NS3 helicase. Nature of the test: blockers of NS3h binding to ssDNA – biochemical, fluorescence polarization, LOPAC1280 library, primary screen (AID 687035; in the data active means inhibition above about 37%). The settings on record: Purified HCV NS3 helicase, Cy5-dT15 ssDNA binding fluorescence polarization; stronger effect = higher value; concentration not given here. In general terms: Polarisation of emitted light reports the rotation of a fluorescent probe.

Test [3] in a line: compounds altering Cy5-DNA-NS3h complex signal – biochemical, LOPAC1280, artefact control for HCV NS3 helicase inhibitor project (AID 687037). The settings on record: Cy5-DNA-NS3h complex fluorescence interference counterscreen. On the technique in general: The purpose of a counterscreen is to sort out artefacts and off-target activity.
The nature of test [4]: growth inhibition, single agent or in combination, cell-based, chromothripsis tumors, cisplatin or BGB combos (AID 1671449; in the data active means inhibition above about 80%;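 further: cells exposed for 96 hours; 0% = vehicle DMSO and 100% = killing by high DMSO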). The settings on record: LFS_MB_P medulloblastoma cells.
The nature of test [5]: growth inhibition, single agent and combos, cell-based, chromothripsis tumors, cisplatin or BGB combos (AID 1671450; in the data active means inhibition above about 80%;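 further: cells exposed to compound for four days; 0% = vehicle DMSO and 100% = cell killing by high DMSO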). The settings on record: HDN33 neuroblastoma cells, stronger effect = higher value.
Test [6] is described as follows: growth inhibition, single agents and combos, ICB984, cell-based, cisplatin or BGB combos, synergistic combos for chromothripsis tumors (AID 1671451).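 Further: cells exposed for 96 hours before readout; 0% = vehicle DMSO and 100% = killing by high DMSO.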 The settings on record: ICB984 medulloblastoma cells, drug combinations, stronger effect = higher value.
A short description of test [7]: growth inhibition, single agents and combos, LFS_MB_1R, cell-based, cisplatin or BGB combos, synergistic combos for chromothripsis tumors (AID 1671452; in the data active means inhibition above about 80%;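 further: cells exposed for 96 hours before readout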). The settings on record: LFS_MB_1R medulloblastoma cells, stronger effect = higher value.
Test [8] is described as follows: growth inhibition, single agents and combos, HTB85, cell-based, BGB or cisplatin IC20 combos, synergistic combos for chromothripsis tumors (AID 1671453; in the data active means inhibition above about 80%;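 further: cells exposed for 96 hours before readout; 0% = vehicle DMSO and 100% = high DMSO killing control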). The settings on record: HTB85 osteosarcoma cells, drug combinations, stronger effect = higher value.
A short description of test [9]: growth inhibition, single agents and combos, CRL2098, cell-based, BGB or cisplatin IC20 combos, synergistic combos for chromothripsis tumors (AID 1671454; in the data active means inhibition above about 80%;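 further: cells exposed for 96 h before readout; 0% = vehicle DMSO and 100% = killing by high DMSO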). The settings on record: CRL2098 osteosarcoma cells, drug combinations, stronger effect = higher value.
Test [10] is described as follows: growth inhibition, single agents and combos, HD-MB03, cell-based, BGB or cisplatin IC20 combos, synergistic combos for chromothripsis tumors (AID 1671455; in the data active means inhibition above about 83%;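 further: 0% = vehicle DMSO and 100% = high DMSO as cytotoxic control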). The settings on record: HD-MB03 medulloblastoma cells, stronger effect = higher value.
A short description of test [11]: growth inhibition, single agents and combos, UWB1.289, cell-based, BGB or cisplatin combos, synergistic combos for chromothripsis tumors (AID 1671456; in the data active means inhibition above about 80%;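 further: cells exposed to compound for four days; 0% = vehicle DMSO and 100% = killing by high DMSO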). Particulars: UWB1.289 ovarian carcinoma cells, stronger effect = higher value.
Test [12] is described as follows: growth inhibition, MDA-MB-436, cell-based, BGB or cisplatin combos, synergistic combos for chromothripsis tumors (AID 1671458).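 Further: cells exposed for 96 hours; 0% = vehicle DMSO and 100% = killing by high DMSO.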 Particulars: MDA-MB-436 breast carcinoma growth inhibition, drug combinations, stronger effect = higher value.
Test [13] in a line: BT084 cell growth, single and combined drugs, ICGC_MB145, cisplatin and BGB IC40 combos (AID 1671461; in the data active means inhibition above about 80%;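 further: cells exposed to drugs for 96 hours; 0% = vehicle DMSO and 100% = high DMSO full killing control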). The settings on record: BT084 medulloblastoma cells, drug combinations, stronger effect = higher value.
Test [14] can be described thus: RCMB18 cell growth, single agent and combined, cisplatin and BGB IC40 combos (AID 1671462; in the data active means inhibition above about 80%;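 further: cells exposed to compound for four days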). Particulars: RCMB18 medulloblastoma cells, stronger effect = higher value.
Test [15] can be described thus: CRL1545 cell growth, single agent and combined, cisplatin and BGB IC20 combos (AID 1671464; in the data active means inhibition above about 80%;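 further: cells exposed to compound for 96 hours before readout; 0% = vehicle DMSO and 100% = high DMSO killing control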). Particulars: CRL1545 osteosarcoma cells, stronger effect = higher value.
Test [16] deals with NAD(+) hydrolase SARM1 (Homo sapiens) (UniProt Q6SZW1). Briefly: blocking NAD cleavage by SARM1 SAM-TIR – cell lysate, NAD-Glo luminescence (AID 1508614;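 active means compound whose remaining NAD level is above about 45 nM, limit read from the data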). Particulars: SAM-TIR HEK293T lysate NADase, at 1 µM, stronger effect = higher value.
NAD(+) hydrolase SARM1 (Homo sapiens), sequence (Q6SZW1 whole entry, looked up): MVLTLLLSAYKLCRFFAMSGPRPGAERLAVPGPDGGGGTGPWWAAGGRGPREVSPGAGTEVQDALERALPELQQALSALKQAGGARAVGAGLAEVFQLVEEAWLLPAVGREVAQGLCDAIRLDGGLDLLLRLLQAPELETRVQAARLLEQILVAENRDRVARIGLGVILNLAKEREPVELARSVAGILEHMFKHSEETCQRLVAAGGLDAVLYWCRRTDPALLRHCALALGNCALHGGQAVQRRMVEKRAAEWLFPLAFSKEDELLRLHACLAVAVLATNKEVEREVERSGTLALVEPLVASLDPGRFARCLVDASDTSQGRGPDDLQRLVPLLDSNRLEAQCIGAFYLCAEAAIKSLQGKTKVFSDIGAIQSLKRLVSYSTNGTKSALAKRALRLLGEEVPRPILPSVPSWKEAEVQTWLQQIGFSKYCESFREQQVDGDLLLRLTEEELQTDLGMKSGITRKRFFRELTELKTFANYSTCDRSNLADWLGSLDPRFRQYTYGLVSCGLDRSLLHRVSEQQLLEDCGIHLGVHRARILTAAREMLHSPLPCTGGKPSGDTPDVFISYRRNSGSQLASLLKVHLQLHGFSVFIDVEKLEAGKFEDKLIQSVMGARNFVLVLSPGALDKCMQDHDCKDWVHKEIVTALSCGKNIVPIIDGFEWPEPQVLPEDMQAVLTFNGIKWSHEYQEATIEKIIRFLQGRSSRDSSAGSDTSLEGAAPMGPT
Setting [17] is: measured here: combination with BGB IC40, at 0.05 µM.
[18] abbreviates: measured here: with BGB IC20 combination, at 0.5 µM.
[19] abbreviates: measured here: with cisplatin IC20 combination, at 0.5 µM.
[20] abbreviates: measured here: combination with cisplatin, at 0.5 µM.

What is called inhibition is the change of the read-out against control, counted positive when it falls.

Calls of active or inactive are those of the source. Unless noted, how the calls were made is not given here.

Turning to `O=c1[nH]c(=O)n([C@H]2C[C@H](O)[C@@H](CO)O2)cc1Br`, the period change in test [1] is -0.205 h (inactive). For the same compound, the inhibition is -1% (inactive) in test [2]; 27% (inactive) in test [4] (at 0.5 µM, stronger effect = higher value); -4.77% in [4] (measured here: combination with BGB IC20, at 0.005 µM); -39.7% in test [4] (measured here: combination with BGB IC40, at 0.005 µM); -12.1% in test [4] (setting [17]); 74.8% in test [4] (measured here: combination with cisplatin, at 0.5 µM, stronger effect = higher value). Also, the inhibition is -36% in test [4] (measured here: combination with cisplatin, at 5 µM, stronger effect = higher value); 11.2% in test [5] (BGB combo, at 5 µM); 21.5% (inactive) in test [5] (at 0.5 µM); 2.65% in [5] (cisplatin combo, at 5 µM); 31.8% in test [5] (setting [18]); 4.43% in test [5] (setting [19]). The inhibition in test [5] (single agent, at 5 µM) is 17%; in test [6] (BGB IC20 combo, at 0.005 µM) it was -12.2%; in [6] (BGB IC40 combo, at 0.005 µM), -50%; in test [6] (BGB IC40 combo, at 0.05 µM) it was -16.9%; in test [6] (at 0.5 µM), -24.2% (inactive); in test [6] (cisplatin combo, at 0.05 µM), -21.6%. Further, the inhibition in test [6] (cisplatin combo, at 0.5 µM) was -35.3%; in [6] (cisplatin combo, at 5 µM), -5.29%; in test [6] (measured here: 5 uM single agent, at 5 µM), -6.23%; in test [7] (at 0.5 µM), -8.78% (inactive); in test [7] (setting [17]) it was -9.5%; in [7] (setting [20]), -3.13%. Besides, the inhibition in [7] (measured here: combination with cisplatin, at 5 µM) was 18.2%; in test [8] (at 0.5 µM), -5% (inactive); in [8] (measured here: with BGB IC20, at 0.5 µM) it was -14.3%; in [8] (measured here: with BGB IC20, at 5 µM), -8.79%; in [8] (measured here: with cisplatin IC20, at 0.5 µM), -8.95%; in test [8] (measured here: with cisplatin IC20, at 5 µM) it was 4.02%. The inhibition in test [8] (single agent, at 5 µM) was 9.21%; in test [9] (at 0.5 µM), -34.2% (inactive); in test [9] (measured here: combination with BGB at IC20, at 0.5 µM), -5.25%; in [9] (measured here: combination with cisplatin at IC20, at 0.5 µM), -22.4%; in test [10] (at 0.5 µM), 14.2% (inactive); in test [10] (measured here: combo with BGB at IC20, at 0.5 µM), 14.5%. Also, the inhibition in test [10] (measured here: combo with cisplatin at IC20, at 0.5 µM) was 32.3%; in test [11] (at 0.5 µM), 3.4% (inactive); in test [11] (measured here: inhibition with BGB combination, at 0.05 µM), -18.3%; in test [11] (measured here: inhibition with cisplatin combination, at 0.05 µM) it was -5.15%; in test [12] (at 0.5 µM) it was -4.92% (inactive); in [12] (measured here: BGB combination, at 0.5 µM), -11.6%. Besides, the inhibition in test [12] (measured here: BGB combination, at 5 µM) is -22.5%; in test [12] (measured here: cisplatin combination, at 0.5 µM), -2.86%; in test [12] (measured here: cisplatin combination, at 5 µM), -6.5%; in test [13] (at 0.5 µM), -8.02% (inactive); in [13] (cisplatin combination, at 0.5 µM), 3.56%; in test [13] (cisplatin combination, at 5 µM), -1.86%. Also, the inhibition is -20.2% in [13] (measured here: BGB IC40 combination 0.05 uM, at 0.05 µM); -7.12% in test [13] (single agent, at 5 µM); -10.5% (inactive) in test [14] (at 0.5 µM); 28.1% in test [14] (cisplatin combo, at 5 µM); -19.3% in test [14] (measured here: BGB IC40 combination, at 0.05 µM); 32.5% in test [14] (setting [20]). Besides, the inhibition in test [14] (single agent, at 5 µM) is -34.1%; in [15] (at 0.5 µM), 8.96% (inactive); in test [15] (setting [18]), 3.57%; in [15] (setting [19]), 11.6%; in test [15] (single agent, at 0.05 µM), -0.752%; in test [15] (single agent, at 5 µM), 41.5%. Besides, the fluorescence ratio (interference) in test [3] is 1 (inactive).
In the case of `NC(N)=NCCC[C@H](N)C(=O)O`, the period change in test [1] was -0.2 h (inactive). Moreover, in test [2], the inhibition is -3% (inactive). The fluorescence ratio (interference) in [3] is 1 (inactive). For the same compound, the remaining NAD in test [16] is 10 nM (inactive).
For `CC1=C(CC(=O)O)c2cc(F)ccc2/C1=C\c1ccc(S(C)(=O)=O)cc1`, the period change in test [1] was 0.07 h (inactive). Besides, in [2], the inhibition is -4% (inactive). The fluorescence ratio (interference) in [3] was 1 (inactive).
On the same counts, the results for `OCCN1CCN(CC/C=C2/c3ccccc3Sc3ccc(C(F)(F)F)cc32)CC1` are -0.1 h (inactive), -1% (inactive) and 1 (inactive).
On the same counts, the results for `CCNC(=O)N1CCN(CCCC(c2ccc(F)cc2)c2ccc(F)cc2)CC1` are -0.05 h (inactive), -1% (inactive) and 1 (inactive).
On the same counts, the results for `Cc1nc2c([nH]1)c(=O)n(C)c(=O)n2Cc1ccco1` are 0.08 h (inactive), -1% (inactive) and 1 (inactive).
On to `CCC(=O)c1ccc2c(c1)N(CCCN(C)C)c1ccccc1S2`, for which, in [1], the period change is -0.02 h (inactive). The inhibition in test [2] was -4% (inactive). The fluorescence ratio (interference) in test [3] was 0.9 (inactive).
On the same counts, the results for `CCN1CCc2nc(N)oc2CC1` are 0.015 h (inactive), -3% (inactive) and 1 (inactive).
On the same counts, the results for `CSc1ccc(C(=O)c2[nH]c(=O)[nH]c2C)cc1` are 0.015 h (inactive), 0% (inactive) and 1.1 (inactive).
With `C(=C\c1ccccc1)/CN1CCN(C(c2ccccc2)c2ccccc2)CC1`, the period change in test [1] was 0.12 h (inactive). Further, the inhibition in test [2] was 1% (inactive). Moreover, the fluorescence ratio (interference) in test [3] was 1 (inactive). Also, the remaining NAD in test [16] is 10 nM (inactive).
Turning to `OCCN1CCN(CCCN2c3ccccc3C=Cc3ccccc32)CC1`, the inhibition in [2] was -5% (inactive). For the same compound, the fluorescence ratio (interference) in [3] was 1 (inactive).
As for `O=C(O)CP(=O)(O)O`, in test [1], the period change was 0.02 h (inactive). In [2], the inhibition is -3% (inactive). In addition, the fluorescence ratio (interference) in test [3] was 0.9 (inactive).
On the same counts, the results for `COC(=O)[C@@H](N)Cc1ccc(O)c(O)c1` are 0.105 h (inactive), -2% (inactive) and 1 (inactive).
Turning to `C[N+](C)(C)CCOC(=O)CCC(=O)OCC[N+](C)(C)C`, in test [1], the period change was 0.025 h (inactive). Moreover, the inhibition in [2] is 2% (inactive). Moreover, in test [3], the fluorescence ratio (interference) is 1 (inactive).
Take `COc1ccc(CCN(C)CCCC(C#N)(c2cc(OC)c(OC)c(OC)c2)C(C)C)cc1OC` (centres undefined): the period change in test [1] is -0.105 h (inactive). In addition, the inhibition in test [2] is -1% (inactive). Also, the fluorescence ratio (interference) in [3] is 1 (inactive).
In the case of `COC(=O)C1=C(C)NC(C)=C(C(=O)OC(C)(C)CN(C)CCC(c2ccccc2)c2ccccc2)C1c1cccc([N+](=O)[O-])c1` (centres undefined), the inhibition in [2] was 3% (inactive). Further, the fluorescence ratio (interference) in [3] was 1 (inactive).
On the same counts, the results for `CCN(CC)CCCN(c1ccccc1)C1Cc2ccccc2C1` are -1% (inactive) and 1 (inactive).
On the same counts, the results for `CC(C)(C)c1ccc(C(=O)CCCN2CCC(OC(c3ccccc3)c3ccccc3)CC2)cc1` are 3% (inactive) and 1 (inactive).
As for `O=C(O)CN(CCOCCOCCN(CC(=O)O)CC(=O)O)CC(=O)O`, the period change in [1] is 0.1 h (inactive). In addition, the inhibition in [2] is -1% (inactive). Further, the fluorescence ratio (interference) in test [3] is 1 (inactive).
On the same counts, the results for `CC(=O)[C@@]1(O)CC[C@H]2[C@@H]3CCC4=CC(=O)CC[C@]4(C)[C@H]3CC[C@@]21C` are 0.035 h (inactive), 0% (inactive) and 1 (inactive).
On to `O=c1[nH]c2ccccc2n1CCCN1CCN(C(c2ccccc2)c2ccccc2)CC1`, for which, in test [1], the period change was 0.15 h (inactive).
For the compound `C=CCNC(N)=S`, the remaining NAD in test [16] was 10 nM (inactive).
